From ChEMBL document CHEMBL1157539, “Thousands of chemical starting points for antimalarial lead identification” (Nature, 2010) come the findings set out here.

One test deals with Plasmodium falciparum. Put plainly: GSK_TCMDC: Inhibition of Plasmodium falciparum 3D7 in whole red blood cells, using parasite LDH activity as an index of growth. Test compounds present at 2uM. The class given is functional.
What is called Inhibition is the drop in the measured response relative to a control, in per cent. With `Cc1cc(Nc2cccc(C(F)(F)F)c2)nc(Nc2cccc(C(F)(F)F)c2)n1`, the Inhibition was determined as 100%.

The compound `NC(=O)c1ccsc1NC(=O)CNC(c1ccccc1)c1ccccc1` registered an Inhibition of 88%.

On to `O=C(O)C(F)(F)F.OCC1CCN(Cc2ccc(-c3ccc(-c4nc5cc(F)ccc5[nH]4)s3)cc2)CC1`, for which the Inhibition worked out at 100%.

In turn, `O=C(Nc1ccc(-c2ccc(-c3nc4ccccc4[nH]3)s2)cc1)Nc1ccc(Cl)c(Cl)c1` returned an Inhibition of 100%.

Compound `O=C(NCCN1CCCCC1)c1cccc(Nc2nccc(Nc3ccc(Oc4ccccc4)cc3)n2)c1` gave an Inhibition of 99%.

As for `CC(C)n1ncc2c(C(=O)N3CCCc4ccccc43)cc(-c3ccccc3)nc21`, the Inhibition worked out at 100%.

As for `O=C(Nc1cccc(-c2nn3ncccc3c2-c2ccnc(Nc3ccc(N4CCOCC4)cc3)n2)c1)c1c(F)cccc1F`, the Inhibition came to 100%.

`O=C(NCCc1cccc(Cl)c1Cl)c1ccc(N2CCN(c3ccncc3)CC2)nc1.O=C(O)C(F)(F)F` showed an Inhibition of 100%.

As to `CN1CCC(Oc2cc(CN3CC[C@H](NC(=O)c4ccc(Cl)c(Cl)c4)C3)ccc2I)C1.O=C(O)C(F)(F)F` (stereo partly specified), the Inhibition worked out at 97%.

Compound `CC(=O)c1cccc(NC(=O)N2CCCN(CCCCCNC(=O)/C=C/c3ccc(Cl)c(Cl)c3)CC2)c1` came in with an Inhibition of 93%.

Consider `COc1ccc(-c2cccc(NC(=O)c3cccc(C#N)c3)c2)cc1CN1CCCN(C)CC1.O=C(O)C(F)(F)F`, for which the Inhibition was 100%.

Turning to `CC(C)Cn1cc(C2CCN(CCN3CCC(CNC(=O)c4ccc(NC(=O)c5ccc(Cl)cc5)cc4)CC3)CC2)c2ccccc21`, the Inhibition was 100%.

For the compound `CCOC(=O)c1cn(CC)c2cc(N(C)CCc3ccc(OC)c(OC)c3)c(F)cc2c1=O.Cl`, the Inhibition came to 92%.

Regarding `O=C(NC(c1ccccc1)c1ccc2cccnc2c1O)c1ccccc1` (stereo unspecified), the Inhibition worked out at 94%.

`Cc1cccc2nc(-c3ccc(-c4ccc(CN5CCN(c6ccncc6)CC5)cc4)s3)[nH]c12.O=C(O)C(F)(F)F` had an Inhibition of 100%.

The compound `Cc1ccc(Nc2nc3cc(Nc4ccnc(Nc5ccc(CS(C)(=O)=O)cc5)n4)ccc3o2)cc1` returned an Inhibition of 99%.

Compound `COc1ccc(-c2ccc(CNC(=O)c3cccc(C#N)c3)c(F)c2)cc1CN1CCCN(C)CC1.O=C(O)C(F)(F)F` showed an Inhibition of 99%.

`CC(C)C[C@@H](/C=N/N1CCOC1=O)NC(=O)[C@H](CC(C)C)NC(=O)c1ccc(F)cc1` displayed an Inhibition of 85%.

`COc1ccc(CNCc2ccccc2)cc1-c1ccc(S(=O)(=O)NCCN2CCCC2)c(C)c1.O=C(O)C(F)(F)F`: the Inhibition worked out at 99%.

For `Cl.N=c1n(CCN2CCCCC2)c2ccccc2n1CC(O)c1ccc(Cl)c(Cl)c1` (stereo unspecified), the Inhibition is on record as 97%.

Consider `Cc1cc(N2CCCN(CC3CCCCC3)CC2)nc(Nc2ccc(Br)cc2)n1`, for which the Inhibition is given as 95%.

As for `Br.CCCc1cccc(C)c1OCCCON1C(=N)N=C(N)NC1(C)C`, the Inhibition was 95%.

Take `O=C(COc1cnc2ccccc2n1)Nc1ccccc1Sc1ccc(Cl)cc1`: the Inhibition was 100%.

With `CCCN(CC1CC1)c1nc(C)nc2c(-c3ccccc3)cc(C)cc12`, the Inhibition worked out at 96%.

As for `CC(NC(=O)c1ccc(O)c(-c2ccc(Cl)c(Cl)c2)c1)C(=O)NCCN1CCOCC1` (stereo unspecified), the Inhibition worked out at 87%.

`Nc1ccc(-c2ccc3ccnc(N)c3c2)cc1` gave an Inhibition of 100%.

For the next test, the system named is Plasmodium falciparum. Put plainly: GSK_TCMDC: Inhibition of Plasmodium falciparum Dd2 in whole red blood cells, using parasite LDH activity as an index of growth. Test compounds present at 2uM. The class given is functional.
`CCN(CCCN1CCCCC1)c1cc(C)nc(Nc2ccc(Cl)cc2C)n1.O=C(O)C(F)(F)F` displayed an Inhibition of 46%.

`Cc1cc(NC(=O)[C@H](CC2CCCCC2)Nc2ccc(C#N)c3ccccc23)ccc1F.O=C(O)C(F)(F)F` had an Inhibition of 99%.

The compound `c1cncc(CNc2ncc(-c3ccsc3)c(-c3nccs3)n2)c1` registered an Inhibition of 63%.

Compound `CCOc1ccc(C(=O)Nc2cc(Br)c3c(c2)CNCC3)cc1Cl.Cl` displayed an Inhibition of 8%.

`Cl.O=C(Nc1ccc(C(=O)Nc2ccc(C3=NCCN3)cc2)cc1)Nc1ccc(C2=NCCN2)cc1`: the Inhibition was found to be 95%.

For `O=C(O)C(F)(F)F.O=S(=O)(NC1CCN(c2ccnc3cc(Cl)ccc23)C1)c1cccc(F)c1` (stereo unspecified), the Inhibition is 88%.

In the case of `O=[N+]([O-])c1ccc2nc(Nc3ccc(Cl)c(Cl)c3)c(Nc3ccc(Cl)c(Cl)c3)nc2c1`, the Inhibition came to 99%.

`COc1ccc(C2=C(Nc3ccc4oc5ccccc5c4c3)c3ccccc3C2=O)cc1` had an Inhibition of 92%.

For the compound `Nc1nc2c(cnn2CCCCCCCP(=O)(O)O)c(=O)[nH]1`, the Inhibition came to 91%.

Compound `COc1cc(C)nc2ccc(NC(=O)COCC(=O)Nc3ccc4nc(C)cc(OC)c4c3)cc12` yielded an Inhibition of 41%.

Consider `CC(=O)Nc1ccc(OCCCN(Cc2ccccc2C(F)(F)F)c2ccc(C(F)(F)F)c(C#N)c2)c(Cl)c1`, for which the Inhibition was 43%.

The compound `COc1ccc(C)cc1NC(=O)CSc1nc2cccnc2n1C1CCCCC1` showed an Inhibition of 78%.

Turning to `COC(=O)c1cc(OC2CCOC2=O)cc2c1OC(C)(C)O2` (stereo unspecified), the Inhibition is reported as 0%.

For `COc1ccc2nccc([C@H](O)CN3CCC(NCc4cc(C)c5c(c4)OCCO5)CC3)c2n1.Cl`, the Inhibition was found to be 35%.

`Cc1cc(Nc2cccc(C(F)(F)F)c2)nc(Nc2cccc(C(F)(F)F)c2)n1`: the Inhibition came to 73%.

In turn, `NC(=O)c1ccsc1NC(=O)CNC(c1ccccc1)c1ccccc1` came in with an Inhibition of 37%.

On to `O=C(O)C(F)(F)F.OCC1CCN(Cc2ccc(-c3ccc(-c4nc5cc(F)ccc5[nH]4)s3)cc2)CC1`, for which the Inhibition is recorded as 98%.

`O=C(Nc1ccc(-c2ccc(-c3nc4ccccc4[nH]3)s2)cc1)Nc1ccc(Cl)c(Cl)c1` displayed an Inhibition of 99%.

`O=C(NCCN1CCCCC1)c1cccc(Nc2nccc(Nc3ccc(Oc4ccccc4)cc3)n2)c1` gave an Inhibition of 86%.

Compound `CC(C)n1ncc2c(C(=O)N3CCCc4ccccc43)cc(-c3ccccc3)nc21` gave an Inhibition of 82%.

Consider `O=C(Nc1cccc(-c2nn3ncccc3c2-c2ccnc(Nc3ccc(N4CCOCC4)cc3)n2)c1)c1c(F)cccc1F`, for which the Inhibition came to 75%.

In the case of `O=C(NCCc1cccc(Cl)c1Cl)c1ccc(N2CCN(c3ccncc3)CC2)nc1.O=C(O)C(F)(F)F`, the Inhibition was determined as 79%.

As to `CN1CCC(Oc2cc(CN3CC[C@H](NC(=O)c4ccc(Cl)c(Cl)c4)C3)ccc2I)C1.O=C(O)C(F)(F)F` (stereo partly specified), the Inhibition is 24%.

The compound `CC(=O)c1cccc(NC(=O)N2CCCN(CCCCCNC(=O)/C=C/c3ccc(Cl)c(Cl)c3)CC2)c1` came in with an Inhibition of 0%.

`COc1ccc(-c2cccc(NC(=O)c3cccc(C#N)c3)c2)cc1CN1CCCN(C)CC1.O=C(O)C(F)(F)F` displayed an Inhibition of 99%.

`CC(C)Cn1cc(C2CCN(CCN3CCC(CNC(=O)c4ccc(NC(=O)c5ccc(Cl)cc5)cc4)CC3)CC2)c2ccccc21` came in with an Inhibition of 99%.

`CCOC(=O)c1cn(CC)c2cc(N(C)CCc3ccc(OC)c(OC)c3)c(F)cc2c1=O.Cl` had an Inhibition of 96%.

`O=C(NC(c1ccccc1)c1ccc2cccnc2c1O)c1ccccc1` (stereo unspecified) returned an Inhibition of 63%.

Consider `Cc1cccc2nc(-c3ccc(-c4ccc(CN5CCN(c6ccncc6)CC5)cc4)s3)[nH]c12.O=C(O)C(F)(F)F`, for which the Inhibition is 98%.

`Cc1ccc(Nc2nc3cc(Nc4ccnc(Nc5ccc(CS(C)(=O)=O)cc5)n4)ccc3o2)cc1` showed an Inhibition of 66%.

Consider `COc1ccc(-c2ccc(CNC(=O)c3cccc(C#N)c3)c(F)c2)cc1CN1CCCN(C)CC1.O=C(O)C(F)(F)F`, for which the Inhibition was found to be 30%.

Compound `CC(C)C[C@@H](/C=N/N1CCOC1=O)NC(=O)[C@H](CC(C)C)NC(=O)c1ccc(F)cc1` registered an Inhibition of 72%.

With `COc1ccc(CNCc2ccccc2)cc1-c1ccc(S(=O)(=O)NCCN2CCCC2)c(C)c1.O=C(O)C(F)(F)F`, the Inhibition stood at 50%.

`Cl.N=c1n(CCN2CCCCC2)c2ccccc2n1CC(O)c1ccc(Cl)c(Cl)c1` (stereo unspecified) yielded an Inhibition of 97%.

For `Cc1cc(N2CCCN(CC3CCCCC3)CC2)nc(Nc2ccc(Br)cc2)n1`, the Inhibition is given as 54%.

Take `Br.CCCc1cccc(C)c1OCCCON1C(=N)N=C(N)NC1(C)C`: the Inhibition amounted to 96%.

`O=C(COc1cnc2ccccc2n1)Nc1ccccc1Sc1ccc(Cl)cc1` yielded an Inhibition of 100%.

Turning to `CCCN(CC1CC1)c1nc(C)nc2c(-c3ccccc3)cc(C)cc12`, the Inhibition is listed as 78%.

Consider `CC(NC(=O)c1ccc(O)c(-c2ccc(Cl)c(Cl)c2)c1)C(=O)NCCN1CCOCC1` (stereo unspecified), for which the Inhibition worked out at 7%.

`Nc1ccc(-c2ccc3ccnc(N)c3c2)cc1` gave an Inhibition of 68%.
